Values without a mark were called inactive. Unless noted, the rule behind the calls is not given here.
experiment: Pseudomonas biofilm growth suppression – PAO1 strain, BacTiter-Glo luminescence, LB-PBS, primary screen (AID 1144); conditions: P. aeruginosa PAO1 biofilm, 12 h, higher = more signal

| SMILES | z-score |
| --- | --- |
| Cc1ccc(S[C@]2(C(=O)NCc3ccccc3)CC(=O)N(Cc3ccccc3C(F)(F)F)[C@@H]2c2ccc(CO)cc2I)cc1 | 1.59 |
| COCCCNC(=O)[C@@]1(CCC(=O)OC(C)(C)C)N=C(c2ccc(OCCCO)cc2)O[C@H]1c1ccccc1 | -0.029 |
| C=C(COC)/C(=C/C[C@@H](OC(C)=O)c1cccc(OCCO)c1)c1cnc2ccccc2c1 | 0.0432 |
| COC(=O)[C@@]1(Cc2ccc(F)cc2)[C@H]2c3cc(C(=O)N4CCCC4)n(Cc4ccc(OC(F)(F)F)cc4)c3C[C@H]2CN1C(=O)c1ccccc1 | -0.679 |
| O=C1OCCC/C=C\[C@H]2OC34C=CCN(Cc5ccccc5)C(=O)[C@H]3N(CCO)C(=O)[C@@H]4C12 (stereo not given in full) | -1.38 |
| COC(=O)[C@H](Cc1ccccc1)N1CC(C)(OC)O[C@@H](Cc2ccccc2)[C@H]1/C=C/C1CC1 (stereo not given in full) | 0.664 |
| COc1c(C)cc(-c2cc3c(c(CCc4ccccc4)n2)[Si](C(C)C)(C(C)C)O[C@H]3c2ccccc2)cc1C | -0.0716 |
| [N-]=[N+]=Nc1ccccc1C[C@@]1(C(=O)NCc2ccccc2)N=C(c2ccc(OCCCO)cc2)O[C@@H]1c1ccccc1 | -1.15 |
| C=C(CCCC)/C(=C/C[C@@H](OC(C)=O)c1ccc(OCCO)cc1)c1cc(C(=O)OC)ccc1OC | 0.412 |
| C=CCNC(=O)[C@H]1[C@@H]2C(=O)O[C@@H](c3ccccc3)[C@@H](c3ccccc3)N2[C@@H](c2ccc(OCCO)cc2)[C@]12C(=O)Nc1ccc(C#Cc3ccc(OC)cc3)cc12 | -0.832 |
| CC(C)N1C(=O)[C@@]2(Cc3ccccc31)c1ccccc1C(=O)N(Cc1ccccc1C(F)(F)F)[C@H]2c1ccc(CO)cc1 | -0.121 |
| COC(=O)c1ccc(OC)c(/C=C\CC(OC(=O)c2ccncc2)c2ccccc2)c1 (stereo not given) | -0.526 |
| O=C(NC1CC1)[C@@H]1c2ccccc2C(=O)N(C2CCCCC2)[C@H]1c1ccc(CO)cc1 | 0.446 |

experiment: basal CRE-LacZ reporter activity in PC12 – cell-based, unstimulated, primary screen (AID 1145); conditions: no forskolin, luminescence, 4.5 h, higher = more signal, called active from +8 up or from −8 down

| SMILES | z-score |
| --- | --- |
| COC(=O)C(CC#Cc1ccc2c(c1)[C@]1(C(=O)N2)[C@H](c2ccc(OCCO)cc2)N2[C@H](c3ccccc3)[C@H](c3ccccc3)OC(=O)[C@H]2[C@@H]1C(N)=O)C(=O)OC | -0.0246 |
| COC(=O)C(CC#Cc1ccc2c(c1)[C@]1(C(=O)N2)[C@H](c2ccccc2OCCO)N2[C@H](c3ccccc3)[C@H](c3ccccc3)OC(=O)[C@H]2[C@@H]1C(=O)N1CCN(c2ncccn2)CC1)C(=O)OC | -0.375 |
| COC(=O)Cn1c(C(=O)N(C)C)cc2c1C[C@H]1CN(C(=O)c3ccccc3)[C@@](Cc3ccccc3)(C(=O)OC)[C@@H]21 | -0.189 |
| COC(=O)[C@@]1(Cc2ccc(OC)cc2)[C@@H]2[C@@H](CC(=O)[C@H]2CC(=O)C(=O)N(C)C)CN1C(=O)c1ccccc1 | 0.39 |
| COC(=O)[C@@]1(Cc2ccccc2)[C@H]2c3cc(C(=O)N(C)C)n(Cc4nc5ccccc5[nH]4)c3C[C@H]2CN1C(=O)c1ccccc1 | 0.959 |
| COCCOC(=O)N1C(=O)[C@@]2(c3cc(C#CCCO)ccc31)[C@H](C(=O)N1CCN(c3ncccn3)CC1)[C@H]1C(=O)O[C@H](c3ccccc3)[C@H](c3ccccc3)N1[C@@H]2c1ccc(OCCO)cc1 | 1.05 |
| C=C(CCCC)/C(=C/C[C@@H](OC(C)=O)c1cccc(OCCO)c1)c1cc(C(=O)OC)ccc1OC | 4.5 |
| C=CCOC(=O)[C@H]1[C@@H]2C(=O)O[C@@H](c3ccccc3)[C@@H](c3ccccc3)N2[C@@H](c2ccc(OCCOC(=O)[C@H]3C[C@H]4C(=O)NCC(=O)N4[C@H]3c3cccc(OCCO)c3)cc2)[C@]12C(=O)Nc1ccc(I)cc12 | 0.423 |
| CCOC(=O)C=C1C[C@@H](c2cccc([N+](=O)[O-])c2)O[C@@H](c2cccc([N+](=O)[O-])c2)O1 | -0.527 |
| COc1ccc(C#Cc2ccc3c(c2)[C@]2(C(=O)N3)[C@H](c3ccccc3OCCO)N3[C@H](c4ccccc4)[C@H](c4ccccc4)OC(=O)[C@H]3[C@@H]2C(=O)NC[C@H](O)c2ccccc2)cc1 | 0.0921 |
| C=CC[C@H](O)c1ccc(O)c2ccccc12 | 6.45 |
| Cc1ccc(S[C@]2(C(=O)NCCN3CCOCC3)CC(=O)N(C(C)C)[C@@H]2c2ccc(CO)cc2I)cc1 | -0.116 |
